# Measurements published in PubChem BioAssay AID593 (National Center for Advancing Translational Sciences (NCATS), 2007).
# Out of some 59,000 compounds screened, about 540 (0.92%) were called active. About 33% were inconclusive and are not listed. The sample holds actives, similar compounds and a random draw of the others, so the mix is not that of the screen. Rule as the data show it: active = max fluorescein-equivalent concentration above about 10 nM; inconclusive = between about 1.1 nM and that limit; inactive = weaker than that. Some compounds were tested as several samples or in several runs, with calls that do not always agree.
# Assay: qHTS Assay for Spectroscopic Profiling in Fluorescein Spectral Region
# Details: Compound autofluorescence, 480/540 nm; max fluorescein-equivalent concentration: active compounds read high; outcome: fluorescein-equivalent
# Description: NIH Molecular Libraries Screening Centers Network [MLSCN]
# NIH Chemical Genomics Center [NCGC]
# Occasionally, the artifactual effect may originate from the compound's own spectral or other biophysical properties which generally tend to track its assay concentration. Pre-screening/profiling the library with respect to the compounds' spectral properties should help one exclude false positives early on. While the most informative fluorescent profiling data set is obtained by performing a full excitation and emission scan of each well by using a monochromator-based plate reader, such an approach is practical only on a very limited scale as scanning each well requires long time. An alternative approach, applied here, is to perform plate reader scans using selected excitation and emission wavelength pairs to generate a multidimensional relational database that correlates compound concentration and the respective relative fluorescence intensity at a given wavelength set. A standard curve of fluorescein present on each plate as six-point concentration series, was used to compute a normalized fluorescence response, termed dye-equivalent concentration, for each compound at each concentration.
# NCGC Assay Protocol Summary:
# 100 mM Tris buffer, pH 8.0
# The wells in columns 1 through 4 of a Kalypsys polypropylene 1536-well compound plate were filled with standard solutions of fluorophore corresponding to the spectral region of interest. Solutions of Fluorescein were placed in the following wells: Q1, R1: 3 mM, Q2, R2: 300 uM, Q3, R3: 30 uM, Q4, R4: zero (DMSO), S1, T1: 3 uM, S2, T2: 900 nM, S3, T3: 300 nM, S4, T4: zero (DMSO).
# Six uL of buffer were dispensed to 1536-well Greiner black plates. Compounds and dye standards (23 nL) were transferred via Kalypsys PinTool. The plates were incubated for 15 min at room temperature, and then read on ViewLux (Perkin-Elmer) High-throughput CCD imager using 480 nm and 540 nm excitation and emission filter set.
# Keywords: NIH Roadmap, MLSCN, MLI, MLSMR, qHTS, NCGC, Fluorescein, Fluorescent Profiling.
Structure (SMILES),max fluorescein-equivalent concentration,outcome
CCCCOc1ccccc1/C=c1/sc2nc(-c3oc4ccccc4c3C)nn2c1=O,inactive,–
O=C(c1ccncc1)N1CCC2(CCCN(C(c3ccccc3)c3ccccc3)C2)CC1,inactive,–
N=c1c2c3c(sc2ncn1N)CCCCC3,inactive,–
O=C(COc1cccc(-n2cnnn2)c1)NCCC1=CCCCC1,inactive,–
Cc1cc(C)c2[nH]c(=O)c(C(c3nnnn3Cc3ccc4c(c3)OCO4)N3CCCC3)cc2c1 (centres undefined),inactive,–
COc1ccc(-c2c3c(=O)n(C)c(=O)n(C)c3cn2NC(C)=O)cc1,inactive,–
CCOc1ccc2cc(C#N)c(SCC(=O)OC)nc2c1,inactive,–
COC(=O)C(C)N(C#N)c1nc(C)nc(C)n1 (centres undefined),inactive,–
CN1CCC2(CC1)CCN(S(=O)(=O)c1ccccc1)CC2,inactive,–
O=CN1CCN(C2CC(=O)N(c3ccc4c(c3)OCO4)C2=O)CC1 (centres undefined),inactive,–
COc1ccc(OC)c(S(=O)(=O)Nc2ccccc2F)c1,inactive,–
CNC(=O)c1cc2c(ccc3ccccc32)oc1=N,inactive,–
Cc1csc(NC(=O)CN2CCCCCC2)n1,inactive,–
Clc1ccc(C(c2ccc(Cl)cc2)n2cc[n+](C[C@@H](OCc3ccc(Cl)cc3Cl)c3ccc(Cl)cc3Cl)c2)cc1,inactive,–
O=C(CNS(=O)(=O)c1cccc(C(F)(F)F)c1)Nc1ccccc1F,inactive,–
Cc1cc(C)c2cc(CN(Cc3cccs3)Cc3nnnn3CC3CCCO3)c(=O)[nH]c2c1 (centres undefined),inactive,–
O=C(NCCc1ccco1)c1nn(Cc2ccccc2)c(=O)c2ccccc12,inactive,–
O=S(=O)(O)c1ccc(O)c2ncccc12.O=S(=O)(O)c1ccc(O)c2ncccc12.[Zn],inactive,–
COCCCn1c2nc3ccccc3nc2c2c(=O)n(Cc3ccc(Cl)cc3)c(C)nc21,inactive,–
CCOc1ccccc1Nc1nnc(SCC(=O)Nc2cc(C)on2)s1,inactive,–
O=C(c1ccco1)N1CCC2(CC1)CCN(c1ncccn1)CC2,inactive,–
COc1ccc(-c2nc(SCC(=O)N3CCOCC3)n[nH]2)cc1,inactive,–
COC(=O)C1=C(C)OC(N)=C(C#N)C1c1cc(OC)ccc1OC (centres undefined),inactive,–

Structure (SMILES),max fluorescein-equivalent concentration,outcome
Cc1ccc(CC2CC(=O)N(c3ccc4c(c3)OCCO4)C2=O)cc1 (centres undefined),inactive,–
CCOC(=O)c1cc2occc2n1CC(=O)NC1CCC(C)CC1 (centres undefined),inactive,–
COC(=O)c1ccc(NC(=O)CSc2nnc(-c3ccncc3)n2C)cc1,inactive,–
C[C@@H]1CC[C@H]2[C@H](C)[C@H]3[C@H](C[C@H]4[C@@H]5CC=C6C[C@@H](O)CC[C@@]6(C)[C@@H]5C[C@@H](O)[C@]34C)N2C1,inactive,–
Oc1ccccc1CNCc1ccccc1O,inactive,–
CC1(C)S[C@@H]2[C@@H](NC(=O)[C@@H](N)c3ccccc3)C(=O)N2[C@H]1C(=O)O,inactive,–
CCCCCC(=O)Nc1ccc2oc(-c3ccncc3)nc2c1,inactive,–
S=c1[nH]nc(SCc2ccccc2Cl)c2[nH]cnc12,inactive,–
CCCn1c(O)c(CN2CCCC(C)C2)c(C)c(C#N)c1=O (centres undefined),65 nM (active),–
CCc1cccc(C)c1NC(=O)CSc1nnc(-c2ccco2)n1N,inactive,–
COc1cccc(Cn2c(=O)c(CCc3ccccc3)nc3cnc(N(C)C)nc32)c1,inactive,–
COc1ccc(C2C3=C(CC(C)(C)CC3=O)Oc3ncn4nc(-c5cccnc5)nc4c32)cc1OC (centres undefined),inactive,–
COc1ccc(C(=O)N2CCC[C@@]3(CCN(C(=O)NC(C)C)C3)C2)cc1,inactive,–
COCCn1nnnc1C(c1ccccc1Cl)N1CCN(c2ccccc2OC)CC1 (centres undefined),inactive,–
Cn1c(=O)c2[nH]c(NCC3CCCO3)nc2n(-c2ccccc2)c1=O (centres undefined),inactive,–
CC(C)c1ccc(-c2nn[nH]n2)cc1,inactive,–
O=C(O)[C@H](CCc1ccccn1)c1ccccc1,inactive,–
COc1ccc2[nH]c3cc4c(=O)c5cc(OC)ccc5[nH]c4cc3c(=O)c2c1,inactive,–
CC(=NC1CCN(Cc2ccccc2)CC1)c1c(O)[nH]c(=O)[nH]c1=O,inactive,–
c1ccc2sc(SCCSc3nc4ccccc4s3)nc2c1,inactive,–
COc1cccc(C(=O)c2cc3ccc(O)cc3oc2=O)c1,inactive,–
CN(c1ccccc1)c1ccc(/C=c2\s/c(=C(/C#N)C(=O)C(C)(C)C)n(Cc3ccco3)c2=O)cc1,34 nM (active),–
C[C@H]1O[C@@H](CC(=O)O)Cc2c1c(O)c1c(O)cc(-c3cc(=O)c4c(=O)c5c(c(=O)c=4c3=O)C[C@H](CC(=O)O)O[C@@H]5C)c(O)c1c2O,inactive,–

Structure (SMILES),max fluorescein-equivalent concentration,outcome
CC(=O)/C(=N\N=C(N)N)c1ccccc1,inactive,–
O=C(O)[C@@H](S)[C@H](S)C(=O)O,inactive,–
COc1ccc2oc(=O)c(C(=O)O)cc2c1,19 nM (active),–
Cc1ccc(S(=O)(=O)C(C#N)c2nc3ccccc3nc2N2CCCC2)cc1C (centres undefined),14 nM (active),–
COc1ccccc1CCn1c(=O)c(-c2cn(C)c3ccccc23)nc2cncnc21,inactive,–
CC(C)N(C(=O)COC(=O)c1ccccc1C(=O)N1CCN(c2ccc(F)cc2)CC1)C(C)C,inactive,–
CC(Sc1nncs1)C(=O)NCc1ccc2c(c1)OCO2 (centres undefined),inactive,–
O=c1cc(-c2ccc(O)c(O)c2)oc2cccc(O)c12,inactive,–
CCNc1ncc2ncc(=O)n(Cc3cccc(OC)c3)c2n1,inactive,–
Cc1cccn2c(=O)c3cc(C(=O)N4COCC4(C)C)n(C)c3nc12,inactive,–
CN1CCN(CC(=O)C23CC4CC(CC(C4)C2)C3)CC1,inactive,–
COc1cccc(Nc2ncc3ncc(=O)n(C4CC4)c3n2)c1,inactive,–
CCOc1ccc2[nH]c(=O)c(CN(CCCO)C(C)=O)cc2c1,inactive,–
CN(C)CCCn1c2ccccc2c2cnccc21,inactive,–
Cc1cc2c(=O)n(C)c(SCC(=O)c3cc4ccccc4o3)nc2s1,13 nM (active),–
Clc1ccc(C=Nc2ccc3c(c2)Cc2ccccc2-3)c(Cl)c1,inactive,–
CCCC(=O)Nc1cc(OCC)c(NC(=O)NC2CCCCC2)cc1OCC,inactive,–
CCOC(=O)c1cc2n(c1N)-c1ccccc1C2=O,780 nM (active),–
CCOCCOC(=O)C1=C(C)N(C)C(=O)NC1c1ccccc1F (centres undefined),inactive,–
O=C(c1cnccn1)N1CCC2(CCN(Cc3cc(C(F)(F)F)cc(C(F)(F)F)c3)CC2)CC1,inactive,–
Cc1ccc(SCCN2C(=O)NC(C)(C)C2=O)cc1,inactive,–
COc1ccccc1N1CCN(c2nc3ccccc3n3nnnc23)CC1,12 nM (active),–
CCC1=C(C(=O)OC)C(c2cc(OC)ccc2OC)C(C#N)=C(N)O1 (centres undefined),inactive,–

Structure (SMILES),max fluorescein-equivalent concentration,outcome
CCOCC(=O)Nc1cc(OC)c(Cl)cc1OC,inactive,–
CCn1c(Cc2ccccc2)nnc1SCC(=O)Nc1ccccc1,inactive,–
COc1ncnc2c1N=C1CC(C)(C)CC(N)=C1S2,47 nM (active),–
CC1(C)Cc2ccccc2-c2nnc(-c3cccc(O)c3)n21,inactive,–
COc1ccc(C(c2nnnn2Cc2cccs2)N2CCN(c3ccccc3)CC2)cc1OC (centres undefined),inactive,–
COc1cccc(-c2cc(NCCc3c[nH]c4ccc(OC)cc34)ncn2)c1,inactive,–
CC(=O)c1ccc(N2C(=NC(=O)C(C)C)SC3CS(=O)(=O)CC32)cc1 (centres undefined),inactive,–
CCOC(=O)c1csc(NC(=O)c2ccc(S(=O)(=O)N3CCCC3)cc2)n1,inactive,–
Cc1cc2c(cc1C)NC1=C(N2)O[C@H](c2c[nH]c3ccc(COc4ccccc4)cc23)C1=O,inactive,–
Cc1ccc(C)c(NC(=O)C2CC(=O)N(C(C)C)C2)c1 (centres undefined),inactive,–
COc1cccc(Cn2c(=O)c(-c3cc(F)cc(F)c3)nc3cnc(OC)nc32)c1,inactive,–
O=C(c1ccc([N+](=O)[O-])cc1)[C@@H](Br)[C@@H](Br)c1ccnc2ccccc12,inactive,–
O=c1[nH]c(=O)n([C@H]2C[C@H](O)[C@H](CO)O2)cc1Br,inactive,–
CCCn1c(=O)c2[nH]c(C3CCCC3)nc2n(CCC)c1=O,11 nM (active),inactive
COc1ccc(OC)c([C@H](O)CNC(=O)CN)c1,inactive,–
Cc1ccsc1C(=O)OCC(=O)c1cc2ccccc2o1,inactive,–
COc1ccccc1N1CCN(Cc2nnnn2CCc2ccccc2)CC1,inactive,–
CC(C)NC(=O)N1CC[C@@]2(CCCN(C(=O)c3cccc(F)c3)C2)C1,780 nM (active),–
CC(=O)c1ccc(NC(=O)N[C@@H](Cc2ccccc2)C(=O)O)cc1,inactive,–
O=C(O)c1c(Br)c(Br)c(Br)c(Br)c1C1c2ccc(O)cc2Oc2cc(O)ccc21,320 nM (active),–
O=c1[nH]c(=O)c2nc3ccccc3nc2[nH]1,62 nM (active),–
COc1ccccc1Cc1nc(-c2ccc(C)cc2)no1,inactive,–
CCCOc1ccccc1-c1nc(SCCC(=O)O)n[nH]1,inactive,–

Structure (SMILES),max fluorescein-equivalent concentration,outcome
CCN(CC)S(=O)(=O)c1cccc(C(=O)Nc2cc(C)nn2-c2nc(C)cc(C)n2)c1,inactive,–
FC(F)(F)c1nnc2sc(-c3ccco3)nn12,inactive,–
Cc1ccc(-c2noc(CN3CCN(Cc4ccccc4)CC3)n2)cc1,inactive,–
COc1ccc(-c2cc(C(F)(F)F)nc(SCCC(=O)NCc3ccco3)n2)cc1,inactive,–
CC12CCC(C(=O)N(CCC#N)CCC#N)(CC1=O)C2(C)C (centres undefined),inactive,–
Cc1ccccc1-c1nc(N(C)Cc2ccco2)c2ccccc2n1,inactive,–
CC(Sc1nc2ccccc2c(=O)n1Cc1ccco1)C(=O)c1ccccc1 (centres undefined),inactive,–
CCCN1CC=C2C(C#N)=C(N)C(C#N)(C#N)C(c3cc(OC)ccc3OC)C2C1 (centres undefined),10 nM (active),–
CCOC(=O)c1cc2sccc2n1Cc1ccc(C#N)cc1,inactive,–
CCOC(=O)C1(Cc2ccc(O)cc2)NC(c2ccccc2F)C2C(=O)N(C)C(=O)C21 (centres undefined),inactive,–
COC(=O)N1CCC[C@@]2(CCN(C(=O)NC(C)C)C2)C1,inactive,–
O=S(=O)(NCCOc1cccc2cccnc12)c1ccc(F)cc1,inactive,–
C=CCn1c(COc2ccccc2C)nnc1SCC(=O)O,inactive,–
CCOC(=O)CSc1nc2sc3c(c2c(=O)[nH]1)CC(C)(C)OC3,inactive,–
COCCn1c(=O)c(CCc2ccccc2)nc2cncnc21,inactive,–
CN1CCN(Cc2nc3c(c(=O)n(C)c(=O)n3C)n2Cc2cccc3ccccc23)CC1,inactive,–
Cc1cccn2c(=O)c3cc(C#N)c(=NC(=O)c4cccnc4)n(CC4CCCO4)c3nc12 (centres undefined),18 nM (active),–
CCn1c(COc2cccc(OC)c2)nnc1SCC(=O)N1CCOCC1,inactive,–
CS(=O)(=O)N(C(=O)NC(=O)NC1CCS(=O)(=O)C1)C1CCCCC1 (centres undefined),inactive,–
Cc1cc(NC(=O)Nc2ccccc2)n(-c2ccccc2)n1,inactive,–
COc1ccc2nc(N3CCCC(O)C3)c(C#N)cc2c1 (centres undefined),16 nM (active),–
